Laboratory results as given in the supplement of paper PMC6555819.

tested on: VDR:RXRa (NR concentration 270 nM, RXRa partner concentration 90 nM); test: PBM binding z-score (relative to random genomic background probes); higher = stronger binding; sequences stand for … in GC…GCGATTGACAGCGTAGAATGAAGG
Experimental: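 Protein-binding microarray (Agilent 4x180K custom design, double-stranded 60-nt probes: 5' GC cap, 34-nt variable region, 24-nt constant primer region; full probe sequence given). Purified or IVT nuclear receptor:RXRα heterodimers (3:1 NR:RXRα, mostly 270:90 nM) or homodimers were incubated for 1 h in PBS with 2% milk and no ligand, then detected with Alexa488 antibodies. Fluorescence from o1-orientation probes (~5 replicates averaged) was converted to z-scores against 500 random hg19 background probes. Variable regions are seed direct-repeat (DR0–DR5) sites, all their single-nucleotide variants and half-site ablations.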

Row | Sequence | PBM binding z-score
1 | CCTACTCGGCCATCAGGTCATTGATATCAACGTT | 2.37
2 | TAGCCTAGGTCATTGGGCCAGCATAGTACGCATC | 2.14
3 | TGTAAAAGTTCAAAGGTAACGTAAGTATCCACAC | 4.65
4 | AGAATGAGGTTATACTTAGATCAGGGAAGAAAGT | 1.41
5 | CCTACTGGGCCAAAAGGGTCATTGATGCCGATAA | 4.44
6 | ATCGAAAGGTCGACGAGGTGAGTATCCACCGTTT | 5.24
7 | GCTAGCAGGCCATTTGGGTCACCCAATGACGGGC | 1.07
8 | CCTCGGAGGACAGAAGGTCAGAGGTGTCCGCTTT | 1.24
9 | AGTCAAACTTCACTAGGTAACGTAAGATTCAGCT | -0.0334
10 | CTCGAAAGGTCGGTTTAGGTGAGTATACGGATAA | 1.28
11 | CCTACTGGGCCAAGGTCATTAATCAGTCAAAGCA | 2.84
12 | CCTTACGGGTCACTGACAGGTTATAGCATTTGGA | 3.8
13 | ATTTGTAGGTTAAGGGTCATTCAGGTTGGTTCGC | 6.08
14 | ATATGTAGGTTACATCCGGGTCATTCACGCTATG | 4.35
15 | TAGCCTAGGTCAGATCGGGACAGTATACGCTATA | 1.23
16 | CGTCAAAGTTCAACTAAGGTGACGTAAAGCACGC | 4.87
17 | GCTATTAGTTGAACGGGCAACCGAATGATTCTCG | -0.187
18 | ACAGACAGGTGATGAAGGTAACGCAGGCTATCAT | -0.0633
19 | ATCTCTAGGTAACCAGTTCAGTGAAAGAGAGGAC | 1.16
20 | ATATGTAGGTAAAGGGTCATTCAGGTTGGTTCGC | 5.54

Row | Sequence | PBM binding z-score
21 | ATATGTAGGTTAGATCCGGGTCATTCAGGCTATG | 3.5
22 | GATACAGGGTCAGCTAGGGGCCAGAGTATGGAAA | 3.31
23 | GCTTGTAGATCAATGTTAAGAAAGACTAAGCTAA | -0.368
24 | TCGAGTAGGTTAGTCGAGGCATTCAGCCAACATA | -0.258
25 | CAAACTAGGTCACCGAGGTCAAAGTCCGTGCGTA | 8.34
26 | ACCCGGAGGACAAAGGTCAGAGCTACGCCAGTGA | 3.2
27 | TCTGCTAGGTCAGTTGGCCAGCTAACGAGCTGCC | -0.113
28 | TCTACCAGGCCAGAGGGTCACTCAAGAGGTACGG | 2.1
29 | AATACAGGGTCATCGTAGGCCAGAGTTCGCACAG | 5.79
30 | CCTAGGTGGTCAAGGTCACACACGCTATAGGTAC | 4.76
31 | ATATGTAGGTTATCGGATCATTCAGTTTGCGCAT | 1.58
32 | TCTATTAGTTGATGAGGGCAACCGAAACAGCGGA | 1.15
33 | AGAACGAGGGCACGCTGAGTTAATAGCAGAGTAG | 1.69
34 | GCTATTAGTTGAAAGGGCAACAGAATGATTCTCG | 0.688
35 | GGAACGAGGGCATTCGAGATGATAGCATGGCGAT | 1.45
36 | ACTTACCGGTCAACGAGGTTATAGCACGCGTATA | 6.19
37 | TCATATAGGTAACGGTGAAAGTCGAACGATATGA | 0.164
38 | ATCGAAAGGTCGACGAGGTGAGTAGACACCGTTT | 5.23
39 | CAAACTAGGTCACCGGAAGGGCAAAGTCCGCATG | 3.81
40 | CCTACTGGGCCATTCAGAGGTCATTGAGCATATG | 4.17
